p97 ATPase inh – inhibitors of human p97 ATPase. inhibition, % at 8 µM. P55072. AID 1481. 220,000 tested, 0.42% active. recombinant p97 ATPase, Kinase-Glo ATP luminescence, 3 h; in the data active = inhibition above about 15%;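 also: 0% = DMSO vehicle and 100% = wells lacking enzyme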
HCT116 bCat-KO – beta-catenin-lacking colon tumor cell growth suppression; HCT116 beta-catenin knockout viability, CellTiter-Glo, 60 h; hits give low values; viability, % at 10 µM; 140,000 tested, 1.5% active; AID 818;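 active = viability at or under a set limit, the compound median less 4 SD, cut at about 6% in these data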;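 also: 0% = Hyamine 1622 control at 20 µM and 100% = untreated cell control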
L major viab – inhibitors of Leishmania major promastigote growth; Leishmania major promastigotes, resazurin fluorescence viability; inhibition, % at 10 µM; 200,000 tested, 9% active; in the data active = inhibition above about 50%;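 also: promastigotes grown with compound for 44 hours at 28 °C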
INS promoter inh – TRM-6 insulin promoter activity inhibition | 130,000 tested, 0.9% active | inhibition, % at 2 µM | TRM-6 cells (human fetal islet line), insulin promoter-eGFP reporter, imaging; reporter expression induced with tamoxifen;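 active = inhibition above the mean plus 3 SD, with well images judged a real hit on visual review, cut at about 60% in these data, passing the limit was not always enough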
ROMK primary – human ROMK K+ channel modulation, primary screen; P48048; Tet-inducible ROMK, thallium flux fluorescence; actives lie on both sides; B-score at 10 µM; 130,000 tested, 2% active; AID 1918;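 active = signal ratio slope over the read window, or its plate-corrected B-score, at least 3 SD from the plate mean, either direction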;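 also: B-score of the F/F0 ratio slope over 7 to 12 s after thallium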
Target sequence (P48048 whole entry, looked up): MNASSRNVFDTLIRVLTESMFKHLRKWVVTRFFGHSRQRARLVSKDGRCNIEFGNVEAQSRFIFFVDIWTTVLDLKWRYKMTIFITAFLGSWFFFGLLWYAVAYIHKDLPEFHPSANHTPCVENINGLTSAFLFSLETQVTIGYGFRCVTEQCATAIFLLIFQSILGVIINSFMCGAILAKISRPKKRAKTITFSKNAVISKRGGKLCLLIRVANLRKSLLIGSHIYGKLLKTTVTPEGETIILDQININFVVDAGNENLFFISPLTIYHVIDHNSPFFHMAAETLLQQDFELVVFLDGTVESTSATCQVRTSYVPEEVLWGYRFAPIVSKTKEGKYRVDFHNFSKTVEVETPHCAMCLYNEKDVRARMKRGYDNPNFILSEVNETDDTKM
PTEN del growth – PTEN-deleted cell growth suppression; 140,000 tested, 1.2% active; viability, % at 10 µM; HCT116 PTEN-null viability, CellTiter-Glo, 60 h; hits give low values; AID 827;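 active = viability at or below a set limit, 4 SD under the median of all tested compounds, cut at about 3.7% in these data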;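 also: PTEN knockout HCT116 line with beta catenin targeted HCT116 as companion control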
* hit, by the source's call; . = no result shown. Rows were chosen to be rich in hits. Some 10% of all compounds tested hit in one or more screens of this group.

SMILES	p97 ATPase inh	HCT116 bCat-KO	L major viab	INS promoter inh	ROMK primary	PTEN del growth
Oc1cccc2ccc(/C=C/c3cccs3)nc12	-6.8	6.1	94.5*	43.5	.	3.8*
O=C(NC(=S)NCCN1CCOCC1)c1ccccc1	8.2	97.7	-2.7	.	.	103.2
C=CCn1c(COc2ccc(Cl)cc2)nnc1SCC(=O)N/N=C/c1cccc(O)c1	3.1	100.6	-2.1	-28.6	.	91.2
CCOC(=O)c1c(-c2ccc(C)o2)csc1NC(=S)NC(=O)c1cccs1	7.1	61.4	74.6*	13.8	-0.434	64.3
CC(C)C(NC(=O)c1ccc(F)cc1)C(=O)NCC1CCCO1 (centres undefined)	5.5	.	.	.	.	.
CC(C)CC(=O)NC(=S)NCCc1ccccc1	5.2	93.2	41.5	-20.0	.	93.0
NS(=O)(=O)c1ccc(CCn2c(=S)[nH]c3ccc(F)cc3c2=O)cc1	0.5	.	75.7*	45.0	0	.
COc1cc(OC)cc(C(=O)NC(C)c2ccc(Br)cc2)c1 (centres undefined)	-0.2	.	37.5	-11.8	-1.07	.
OCC1(Cc2ccc(Cl)cc2)CCN(CCCc2ccccc2)CC1	5.5	.	94.5*	-34.8	-2.27	.
COc1n[nH]c(C(=O)Nc2nc3ccccc3s2)c1[N+](=O)[O-]	2.3	.	70.1*	.	-0.136	.
COc1ccc(OCCOCCN2CCc3ccccc3C2)cc1	-4.2	91.5	92.7*	-21.6	0.0622	94.0
CN1CCN(c2ccc([N+](=O)[O-])c(-n3nc(-c4ccccc4)c4ccccc4c3=O)c2)CC1	-5.6	63.0	99.3*	10.0	-1.07	63.8
COc1ccc2[nH]c3c(=O)n(N)c(C)nc3c2c1	0.0	81.3	0.4	80.7*	.	100.3
CCc1cc(C(=O)c2ccc(C)cc2)c(NC(=O)CCl)s1	0.7	51.7	88.3*	3.3	-0.188	49.3
Cc1cc(C(=O)Nc2cccc(S(=O)(=O)N3CCCCC3)c2)c2ccccc2n1	-1.4	.	2.8	-91.7	-0.0148	.
O=C1CC2c3ccccc3C1C1C(=O)N(Cc3ccccc3)C(=O)C21 (centres undefined)	8.7	.	3.3	.	0.878	.
O=C(NN1C(=O)c2ccccc2NC1c1ccoc1)c1ccc([N+](=O)[O-])cc1 (centres undefined)	0.7	.	-0.3	-7.1	0.866	.
Cc1ccc(NC(=S)NCC23C=CC(O2)C2C(=O)N(c4ccc(C)cc4)C(=O)C23)cc1 (centres undefined)	-5.5	90.5	91.7*	57.7	0.157	93.3
O=[N+]([O-])c1ccc2nc(-c3ccccc3)cc(-c3ccccc3)c2c1	3.4	74.3	-10.4	12.9	-0.223	75.3
CCOC(=O)Cn1cc(/C=N/NC(=O)c2ccc(C#N)cc2F)c2ccccc21	-2.9	104.4	-3.7	-23.9	-1.1	93.1
CN(c1ccccc1)S(=O)(=O)c1ccc(C(=O)Nc2nccs2)cc1	4.2	88.8	5.1	.	.	95.9
CC(=O)Nc1ccc(/C(C)=N/Nc2nc(N3CCOCC3)nc(N3CCOCC3)n2)cc1	-3.2	.	-2.9	33.3	0.949	.
O=C(OC(C(=O)NCc1ccco1)c1ccc(Cl)cc1)c1cccs1 (centres undefined)	-0.3	.	.	.	.	.
COc1ccccc1N(CC(=O)Nc1ccccc1C)S(C)(=O)=O	5.1	93.3	-2.5	-8.3	.	102.9
CSc1nnc(-c2ccccc2Cl)n1N	-0.2	110.4	2.9	32.1	.	121.9
SMILES	p97 ATPase inh	HCT116 bCat-KO	L major viab	INS promoter inh	ROMK primary	PTEN del growth
O=Cc1cccn1-c1ncc(Br)cn1	8.1	.	-8.6	6.7	0.579	.
OC(CSc1c(Cl)cccc1Cl)CN1CCN(c2ccc(F)cc2)CC1 (centres undefined)	-11.9	82.5	62.6*	-15.6	.	77.9
COc1ccc(CNC(=S)Nc2ccc3nc(N4CCOCC4)cc(C)c3c2)cc1	7.3	.	4.8	28.6	0.195	.
O=[N+]([O-])c1ccc(Cl)c(S(=O)(=O)/N=C(/c2ccccc2)N2CCOCC2)c1	0.9	.	-5.5	.	0.121	.
CCN(CCNCC(O)COCc1ccc(Cl)cc1)c1cccc(C)c1 (centres undefined)	0.7	.	24.8	.	.	.
C(=C\c1nc(-c2cccnc2)no1)/c1ccccc1	1.8	.	1.4	70.4*	-0.318	.
CCCC(O)(CCN1CCCCC1)c1ccc(OCC)cc1 (centres undefined)	-4.3	87.5	77.5*	.	.	93.9
Cc1ccc(S(=O)(=O)NCCCN2CCOCC2)c(C)c1	-0.4	86.4	52.4*	-9.7	0.965	96.5
O=C(c1cccs1)[C@@H]1[C@@H]2C(=O)N(Cc3ccc4c(c3)OCO4)C(=O)[C@@H]2C2c3ccccc3C=CN21 (some centres undefined)	3.6	79.1	87.8*	-13.9	.	76.3
CCOc1ccccc1-c1cc(C(=O)N/N=C/c2ccc(O)c(OC)c2)c2ccccc2n1	4.5	64.7	57.9*	-154.0	-0.158	66.7

Bioassay records as filed in PubChem BioAssay.
